This excerpt belongs to a sample that is enriched for hits.
IL1B secr inh: inflammasome signaling inhibition, IL-1 beta readout; THP-1 LPS/ATP IL-1B secretion, AlphaLISA, 16 h; hits give low values; activity change, % at 57.5 µM; 4.7% of 360,000 active; in the data active = activity change below about -50%; inconclusive = mostly about -30% to -49%
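Secreted IL-1B measured by AlphaLISA bead assay after 16 h compound exposure of THP-1 cells; compounds (final up to 57.5 uM) added 1 h before LPS (250 ng/mL) and ATP (1.25 mM) stimulation; lower signal means less secretion.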
DT40 TDP1 no CPT: qHTS for Inhibitors of human tyrosyl-DNA phosphodiesterase 1 (TDP1): qHTS in cells in absence of CPT; DT40 Tdp1-/- hTDP1 cells, no CPT, ATP luminescence, 48 h; Potency, µM (series often up to 46.2 µM), without a hit: top-dose activity change, negative = growth inhibition, hits mostly inhibitors; 15% of 420,000 active; AID 686978, 2013; also: potency is read from the fitted curve at half-maximal effect; nearly all actives have a fitted effect of over 55% in size
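Chicken DT40 Tdp1-/- cells stably complemented with human TDP1 were seeded at 400 cells/well with DMSO in place of 20 nM camptothecin. After compound pinning, cells grew at least 48 hr at 37 °C; viability read by CellTiter-Glo luminescence.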
HT1080 IDH1KD tx: toxicity to HT-1080 IDH1 knockdown cells (counter line) | 2% of 360,000 active | Potency, µM (series often up to 46.1 µM), for inactives: top-dose activity, negative = toxicity, most hits filed as cytotoxic | HT-1080 IDH1 knockdown viability, ATP luminescence, 48 h | AID 686971;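 also: potency is read from the fitted curve at half-maximal effect; 0% = DMSO wells and -100% = cell-free medium wells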
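Luminescent ATP read-out (CellTiter-Glo, 10 min at room temperature) after 48 h compound exposure at 37 °C gave viability of IDH1-knockdown HT-1080 cells. Activity was normalised to DMSO and cell-free wells, then fitted as concentration-response curves.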
HT1080NT lethal: kills 2HG-producing HT-1080-NT fibrosarcoma cells | HT-1080-NT fibrosarcoma viability, CellTiter-Glo ATP luminescence, 48 h | Potency, µM (titrated, usually from 46.1 µM), without a hit: top-dose activity, negative = less viability, usual class: cytotoxic | 1.6% of 360,000 active;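 also: NT is the 2HG producing partner of a matched IDH1 knockdown line; potency is read from the fitted curve at half-maximal effect; 0% = DMSO-treated cells and -100% = media-only wells without cells; nearly all actives have a fitted effect of over 55% in size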
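Compounds were tested in concentration-response format on HT-1080-NT cells for 48 hours at 37 degrees C. Cell viability came from CellTiter-Glo luminescence; curves were classified by r2, response magnitude and activity.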
ALOX12 inh: blocks human arachidonate 12S-lipoxygenase; 1.1% of 580,000 active; Potency, µM (doses to about 108 µM), inactives show at the top dose activity change, negative = inhibition, hits mostly inhibitors; P18054; purified 12hLO, xylenol orange hydroperoxide absorbance; also: potency is read from the fitted curve at half-maximal effect
Target sequence (P18054 whole entry, looked up): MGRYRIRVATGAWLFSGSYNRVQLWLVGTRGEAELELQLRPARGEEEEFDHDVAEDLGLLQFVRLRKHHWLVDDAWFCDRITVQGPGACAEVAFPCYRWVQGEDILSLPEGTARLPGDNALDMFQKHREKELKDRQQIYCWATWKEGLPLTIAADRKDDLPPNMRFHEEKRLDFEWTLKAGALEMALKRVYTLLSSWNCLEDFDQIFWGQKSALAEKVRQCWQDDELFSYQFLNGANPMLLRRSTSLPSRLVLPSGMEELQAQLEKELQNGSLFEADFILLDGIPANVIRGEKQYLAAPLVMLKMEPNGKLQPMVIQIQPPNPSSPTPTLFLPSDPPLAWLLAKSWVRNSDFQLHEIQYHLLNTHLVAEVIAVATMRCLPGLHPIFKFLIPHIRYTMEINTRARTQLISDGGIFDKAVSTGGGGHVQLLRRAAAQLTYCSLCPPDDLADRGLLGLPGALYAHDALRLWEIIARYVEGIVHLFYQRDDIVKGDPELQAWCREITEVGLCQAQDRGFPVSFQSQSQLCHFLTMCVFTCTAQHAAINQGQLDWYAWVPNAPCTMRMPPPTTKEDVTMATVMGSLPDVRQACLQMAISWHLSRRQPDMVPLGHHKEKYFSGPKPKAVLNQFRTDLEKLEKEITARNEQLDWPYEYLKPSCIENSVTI
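Purified human 12hLO (150 nM final) in 25 mM Hepes, 0.01% Triton X-100, pH 7.0 was preincubated 15 min at room temperature with compound. Then 40 uM arachidonic acid was added, 30 min. Hydroperoxide was read by Fe-XO absorbance ratio 573/405 nm.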
DT40 TDP1 CPT: DT40-hTDP1 cell growth loss with CPT | chicken DT40 Tdp1-/-;hTDP1 cells + 20 nM CPT, ATP luminescence, 48 h | Potency, µM (series often up to 46.2 µM), for the others: top-dose activity change, negative = growth inhibition, hits mostly inhibitors | 12% of 420,000 active | AID 686979; also: potency is read from the fitted curve at half-maximal effect; nearly all actives have a fitted effect of over 55% in size
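Cell growth measured by CellTiter-Glo luminescence after a minimum 48 h, 37 C compound exposure with 20 nM CPT in Tdp1-knockout DT40 cells stably expressing hTDP1, seeded 400/well; qHTS titration format.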
The depositor's hits bear a star; ! = not confirmed by another sample; [ ] = remark or other dose. Unless noted, calls follow the shape of the dose curve; as a rule, active = well fitted curve in the direction sought with a large enough effect; inconclusive = small, poorly fitted or top-dose-only effect, or another doubt; inactive = no such curve, though single readings can be large; an effect the other way counts as inactive or inconclusive. Unless noted, % is scaled to controls: 0 for no effect and ±100 for the full control effect.

CN(C)/N=C/c1c(O)ccc2ccccc12 was read as IL1B secr inh -6, DT40 TDP1 no CPT -28%, HT1080 IDH1KD tx -6%, HT1080NT lethal -1%, ALOX12 inh inconclusive and DT40 TDP1 CPT -8%.
Screening COc1ccc(-n2c(C)nc3c(cnn3-c3ccc(C)c(C)c3)c2=O)cc1Cl returned DT40 TDP1 no CPT inconclusive, ALOX12 inh 0% and DT40 TDP1 CPT inconclusive.
For Cc1cc(C(=O)N/N=C/C(Cl)=C/c2ccccc2)c(C)o1 the results were IL1B secr inh 6, DT40 TDP1 no CPT 21µM*, HT1080 IDH1KD tx -20%, HT1080NT lethal -8%, ALOX12 inh 23% and DT40 TDP1 CPT 29µM*.
O=C(N[C@@H]1CCC(=O)N(CC[C@H](Sc2ccccc2)c2ccccc2)CC1)OCc1ccccc1 was read as IL1B secr inh inconclusive, DT40 TDP1 no CPT 23µM*, HT1080 IDH1KD tx inconclusive, HT1080NT lethal inconclusive, ALOX12 inh -7% and DT40 TDP1 CPT inconclusive.
For COc1cc2ccccc2cc1C(=O)NC(=S)Nc1nnn(C)n1 the results were IL1B secr inh 7, DT40 TDP1 no CPT 16µM*, HT1080 IDH1KD tx 22%, HT1080NT lethal 22%, ALOX12 inh 5% and DT40 TDP1 CPT 23µM*.
For CNC(=O)c1ccc(-c2nc(CN3CCN(S(=O)(=O)c4ccccc4)CC3)c(C)o2)cc1 the results were ALOX12 inh -23%.
For CC(C)(C)NC(=O)CN(Cc1cccs1)C(=O)C1COc2ccccc2O1 (stereo not given) the results were IL1B secr inh -9, DT40 TDP1 no CPT -24%, HT1080 IDH1KD tx 14%, HT1080NT lethal -1%, ALOX12 inh -20% and DT40 TDP1 CPT -25%.
Screening COc1cc2ncnc(NCc3ccccc3Cl)c2cc1OC returned IL1B secr inh -9, DT40 TDP1 no CPT 13µM*, HT1080 IDH1KD tx 17%, HT1080NT lethal 12%, ALOX12 inh -20% and DT40 TDP1 CPT 21µM*.
COc1ccc(CNC(=O)Nc2nc(C(N)Cc3ccc(Cl)cc3)cs2)cc1 (stereo not given) was read as IL1B secr inh inconclusive, DT40 TDP1 no CPT 18µM*, HT1080 IDH1KD tx 16µM*, HT1080NT lethal inconclusive, ALOX12 inh -27% and DT40 TDP1 CPT 23µM*.
For c1ccc(CCCNc2nccc(-c3ccccn3)n2)nc1 the results were ALOX12 inh 83%.
For Cc1nnc(C2CCCCCN2[S+](=O)([O-])c2cc(F)ccc2C)o1 (stereo not given) the results were ALOX12 inh 30%.
`CCCCC(=O)Nc1nnn(CCC)n1` gave IL1B secr inh -7, DT40 TDP1 no CPT -4%, HT1080 IDH1KD tx 3%, HT1080NT lethal -9%, ALOX12 inh 2% and DT40 TDP1 CPT -1%.
`C=C1CCN([C@@H](CC(C)C)C(=O)NCCC(C)C)S(=O)(=O)c2ccccc21` gave IL1B secr inh 21, DT40 TDP1 no CPT 23µM*, HT1080 IDH1KD tx -6%, HT1080NT lethal -2%, ALOX12 inh -8% and DT40 TDP1 CPT inconclusive.
Screening CC(C)Cn1nc(C(=O)N(C)c2cccc(C#N)c2)c2ccccc2c1=O returned ALOX12 inh 2%.
For Cc1cc(C(C)(C)C)nc2[nH]n(-c3ccccc3)c(=O)c12 the results were IL1B secr inh 17, DT40 TDP1 no CPT -25%, HT1080 IDH1KD tx 5%, HT1080NT lethal 2%, ALOX12 inh -7% and DT40 TDP1 CPT -8%.
CCCn1c(C2CC(=O)N(c3ccc(C)cc3)C2)nc2ccccc21 (stereo not given) was read as IL1B secr inh 2, DT40 TDP1 no CPT 0%, HT1080 IDH1KD tx 6%, HT1080NT lethal 6%, ALOX12 inh 0% and DT40 TDP1 CPT -20%.
For O=C(NCC1CCCO1)c1ccc2c(=O)n(CC3CCCO3)c(SCC(=O)N3CCCC3)nc2c1 (stereo not given) the results were IL1B secr inh 16, DT40 TDP1 no CPT 0.23µM*, HT1080 IDH1KD tx 6%, HT1080NT lethal 0%, ALOX12 inh -8% and DT40 TDP1 CPT -7%.
`COC(=O)c1cnc(Nc2nc(C(N)c3ccccc3Cl)cs2)nc1C(F)(F)F` (stereo not given) gave IL1B secr inh -6, DT40 TDP1 no CPT 26µM*, HT1080 IDH1KD tx inconclusive, HT1080NT lethal inconclusive, ALOX12 inh -10% and DT40 TDP1 CPT inconclusive.
For Cc1cc(Cl)c(OCCCN(C)C)c(Br)c1 the results were IL1B secr inh -6, DT40 TDP1 no CPT -24%, HT1080 IDH1KD tx -14%, HT1080NT lethal -1%, ALOX12 inh -21% and DT40 TDP1 CPT -1%.
Screening CN(C)C1=NC[C@H](Cc2ccccc2)N1CCCC1CCCC1 returned IL1B secr inh inconclusive, DT40 TDP1 no CPT 21µM*, HT1080 IDH1KD tx inconclusive, HT1080NT lethal 21µM*, ALOX12 inh -29% and DT40 TDP1 CPT 16µM*.
`COc1ccc(OC)c(NS(=O)(=O)c2ccc(SC)cc2)c1` gave IL1B secr inh 36, DT40 TDP1 no CPT 16µM*, HT1080 IDH1KD tx inconclusive, HT1080NT lethal inconclusive, ALOX12 inh 14% and DT40 TDP1 CPT 9.2µM*.
`COCCN(CCOC)c1ncnc2c1c(-c1ccccc1)cn2-c1cccc(C(F)(F)F)c1` gave ALOX12 inh -3%.
Cc1ccccc1C(=O)N1CCC(C(=O)N2CCN(S(=O)(=O)c3ccccc3F)CC2)CC1 was read as IL1B secr inh -4, DT40 TDP1 no CPT -25%, HT1080 IDH1KD tx 16%, HT1080NT lethal -11%, ALOX12 inh -9% and DT40 TDP1 CPT inconclusive.
Screening CO[C@H]1CN(C)C(=O)c2ccc(NC(=O)C3CCC3)cc2OC[C@H](C)N(Cc2ccccn2)C[C@@H]1C returned IL1B secr inh 31, DT40 TDP1 no CPT -18%, HT1080 IDH1KD tx 20%, HT1080NT lethal 18%, ALOX12 inh 3% and DT40 TDP1 CPT 11%.
For Fc1cccc(Nc2nc(-c3ccccc3)no2)c1 the results were ALOX12 inh 35µM*.
For COc1ccccc1OCCNC(=O)C1CC(=O)N(c2n[nH]c3ccccc23)C1 (stereo not given) the results were ALOX12 inh 13%.
Screening O=c1oc2ccccc2n1CCCOc1ccccc1Cl returned DT40 TDP1 no CPT inconclusive, ALOX12 inh -4% and DT40 TDP1 CPT -20%.
O=C(/C=C/c1ccc(O)c(O)c1)c1ccccc1O was read as IL1B secr inh -93*, DT40 TDP1 no CPT inconclusive, HT1080 IDH1KD tx -24%, HT1080NT lethal -7%, ALOX12 inh 7.1µM* and DT40 TDP1 CPT 12µM*.
CC1(C)CC(=O)C(C2C3=C(CC(C)(C)CC3=O)Oc3c(Br)cc(Br)cc32)=C(O)C1 (stereo not given) was read as IL1B secr inh 30, DT40 TDP1 no CPT 18µM*, HT1080 IDH1KD tx 5%, HT1080NT lethal 7%, ALOX12 inh inconclusive and DT40 TDP1 CPT inconclusive.
COC(=O)c1ccc(/C=C/C(=O)O)cc1 was read as IL1B secr inh -10, DT40 TDP1 no CPT -8%, HT1080 IDH1KD tx -5%, HT1080NT lethal 7%, ALOX12 inh -11% and DT40 TDP1 CPT -1%.
